Test results as given in PubChem BioAssay (Tox21).
Results filed as inconclusive are left out. Active and inactive are the calls of the source. Unless noted, the call rests on the fitted dose curve; in most records, active means well fitted curve in the direction sought with a large enough effect in the repeat runs; inconclusive means weak or mixed curves; inactive means no such curve, though single readings can be large; an effect the other way counts as inactive or inconclusive.

Legend:
[1] = qHTS assay to identify small molecule antagonists of the estrogen related receptor (ERR) signaling pathway from Tox21 library - cell viability counter screen (AID 1224834); further: nearly all actives have a fitted effect of over 30% in size
Method in brief: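 CellTiter-Fluor fluorescence, read after 30 min at 37 C, measures viability of ERR cells. Cells plated at 2,000/well and incubated 6 h before pin-tool compound addition, then exposed 17.5 hours at 37 C.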

[2] = target: Luciferin 4-monooxygenase (Photinus pyralis) (UniProt P08659); test: qHTS assay to identify small molecule inhibitors of firefly luciferase (AID 1224835); further: nearly all actives have a fitted effect of over 25% in size
Method in brief: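 Quantitative HTS format; KM concentrations of both substrates. Purified P. pyralis FLuc activity quantified from luminescence images.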

[3] = qHTS assay to identify small molecule agonists of the constitutive androstane receptor (CAR) signaling pathway - cell viability counter screen (AID 1224836); further: nearly all actives have a fitted effect of over 45% in size
Method in brief: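 HepG2 cells stably carrying hCAR and a CYP2B6-2.2kb reporter were plated 4 h, then given compounds at 15 concentrations plus PK11195 (final 0.75 uM). After 23 h at 37 C, viability was read by CellTiter-Fluor fluorescence.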

[4] = qHTS assay to identify small molecule antagonists of the constitutive androstane receptor (CAR) signaling pathway - cell viability counter screen (AID 1224837); further: nearly all actives have a fitted effect of over 45% in size
Method in brief: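 Cytotoxicity counter-screen: CellTiter-Fluor fluorescence after 23 h compound exposure (15-point qHTS) in double-stable HepG2-CYP2B6-hCAR cells, with 50 nM CITCO added.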

[5] = target: Nuclear receptor subfamily 1 group I member 3 (Homo sapiens) (UniProt Q14994); test: qHTS assay to identify small molecule antagonists of the constitutive androstane receptor (CAR) signaling pathway (AID 1224838); further: nearly all actives have a fitted effect of over 40% in size
Method in brief: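 Antagonism measured as luciferase signal (ONE-Glo, 30 min, room temperature) in CAR-stimulated cells: HepG2-CYP2B6-hCAR double-stable line exposed 24 hr at 37 C to compound in a 15-point series plus 50 nM CITCO.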

[6] = target: Nuclear receptor subfamily 1 group I member 3 (Homo sapiens) (UniProt Q14994); test: qHTS assay to identify small molecule agonists of the constitutive androstane receptor (CAR) signaling pathway (AID 1224839);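 further: HepG2 cells stably carrying human CAR and a CYP2B6 luciferase reporter; nearly all actives have a fitted effect of over 15% in size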
Method in brief: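 HepG2 cells stably expressing hCAR and a CYP2B6-2.2kb luciferase reporter were treated with compounds at 15 concentrations plus 0.75 uM PK11195 (final) for 24 h at 37 C; luminescence was read after ONE-Glo addition.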

[7] = qHTS assay to identify small molecule antagonists of the estrogen related receptor signaling pathway with the pleiotropic PPARgamma coactivator (PGC) from Tox21 10K library - cell viability counter screen (AID 1224840; active means well fitted cell-killing curve with a large enough effect in the repeat runs, not every such curve was filed as active; further: nearly all actives have a fitted effect of over 40% in size)
Method in brief: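 Counter-screen for cytotoxicity: after 17.5 h compound exposure at 37 C, CellTiter-Fluor reagent added to PGC/ERR cells for 30 min and fluorescence read. Cells were seeded at 2,000 per well 6 h before dosing.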

[8] = qHTS assay to identify small molecule antagonists of the estrogen related receptor signaling pathway with the pleiotropic PPARgamma coactivator (PGC) from Tox21 10K library (AID 1224841; call rule not given here; further: actives are mostly falling curves and most rising ones were filed inactive; nearly all actives have a fitted effect of over 50% in size)
Method in brief: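 Luminescence (One-Glo, 30 min at room temperature) after 18 h compound treatment at 37 C of PGC/ERR reporter cells plated at 2,000 cells/well and settled 6 h beforehand.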

[9] = qHTS assay to identify small molecule agonists of the estrogen related receptor signaling pathway with the pleiotropic PPARgamma coactivator (PGC) from Tox21 10K library (AID 1224842); further: nearly all actives have a fitted effect of over 15% in size
Method in brief: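 PGC/ERR reporter cells (NTP line) were seeded 2,000 per well, rested 6 h at 37 C/5% CO2, then pin-dosed with compounds in DMSO for 18 h at 37 C; luciferase read by One-Glo luminescence after 30 min at room temperature.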

[10] = target: Thyrotropin receptor (Homo sapiens) (UniProt P16473); test: qHTS assay to identify small molecule agonists of the thyroid stimulating hormone receptor (TSHR) signaling pathway (AID 1224843; calls by dose curve; further: nearly all actives have a fitted effect of over 45% in size)
Method in brief: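 Using 15 concentrations per compound in triplicate, cAMP production was monitored in TSHR-HEK293 cells after 30 min compound incubation at RT; HTRF reagents followed, with fluorescence intensity recorded after 1 h.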

[11] = qHTS assay to identify small molecule agonists of the hypoxia (HIF-1) signaling pathway - cell viability counter screen (AID 1224844; calls by dose curve; further: nearly all actives have a fitted effect of over 50% in size)
Method in brief: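 Cytotoxicity measured by CellTiter-Glo ATP luminescence in the wells also read for beta-lactamase signal. Cells were HRE-bla ME-180 (2,000/well, 0.5% dialyzed FBS), exposed to compounds for 17 h at 37C.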

[12] = qHTS assay to identify small molecule agonists of H2AX (AID 1224845; active means well fitted activation curve with a large enough effect in the signal ratio in the repeat runs, not every such curve was filed as active; the % refers to the signal ratio)
Method in brief: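 Wild-type CHO-K1 cells plated overnight, then exposed 3 hr at 37C to compounds at 15 concentrations (0.76% DMSO). Lysed, then HTRF anti-pH2AX(S139)-cryptate/anti-H2AX-d2 detection after 24 hr at room temperature; emissions 665 and 620 nm.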

[13] = qHTS assay to identify small molecule agonists of the hypoxia (HIF-1) signaling pathway (AID 1224846; active means well fitted activation curve with a large enough effect in the signal ratio in the repeat runs, not every such curve was filed as active; the % refers to the signal ratio)
Method in brief: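 Compounds added to ME-180 cells carrying hypoxia-response-element beta-lactamase reporter (0.5% dialyzed FBS, 5 h preplating), 17 h at 37C; agonist activity detected by CCF4-AM B/G FRET read-out.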

[14] = qHTS assay to identify small molecule agonists of H2AX - cell viability counter screen (AID 1224847; calls by dose curve; further: top concentration of the series differs between compounds; nearly all actives have a fitted effect of over 30% in size)
Method in brief: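 Wild-type CHO-K1 cells (10% FBS medium) were plated overnight at 37C, exposed to compounds at 15 concentrations for 3 hr at 37C (0.76% DMSO final), and viability was read as CellTiter-Glo luminescence after 30 min at room temperature.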

[15] = qHTS assay to identify small molecule antagonists of the estrogen related receptor (ERR) signaling pathway from Tox21 library (AID 1224848); further: nearly all actives have a fitted effect of over 50% in size
Method in brief: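 Tox21 10K compounds in DMSO tested for ERR pathway antagonism in NTP's ERR cell line; 18 h, 37 C exposure; ONE-Glo luminescence.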

[16] = qHTS assay to identify small molecule agonists of the estrogen related receptor (ERR) signaling pathway from Tox21 library (AID 1224849; calls by dose curve; further: nearly all actives have a fitted effect of over 15% in size); settings: ERR reporter cell line, ONE-Glo luciferase, 18 h; at 92.4 µM (top of the series) unless noted
Method in brief: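 Luminescent agonist read-out (One-Glo, 30-minute room-temperature incubation) following 18-hour compound treatment at 37 C of the ERR cell line, which had been plated 6 hours before dosing.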

[17] = qHTS RealTime-Glo MT Cell Viability Assay in HepG2 cells - 24 hour (AID 1224867); further: nearly all actives have a fitted effect of over 50% in size
Method in brief: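 HepG2 cells were seeded at 600 cells/well together with NanoLuc luciferase and a cell-permeant prosubstrate, preincubated 5 h at 37 C/5% CO2, then pin-dosed with compounds in DMSO. Nonlytic luminescence from viable cells was read at each time point.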

[18] = qHTS RealTime-Glo MT Cell Viability Assay in HEK293 cells - 32 hour (AID 1224868)
Method in brief: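 HEK293 cells were seeded at 600 cells/well together with NanoLuc luciferase and cell-permeant prosubstrate, preincubated 5 h at 37 C/5% CO2, then given compound in DMSO by pintool. Luminescence from viable-cell prosubstrate reduction was read repeatedly over 40 h.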

[19] = A CellTox Green Cytotoxicity Assay to monitor cytotoxicity in HEK293 cells - 0 hour (AID 1224869); further: nearly all actives have a fitted effect of over 50% in size
Method in brief: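 Fluorescence from a DNA-binding dye excluded by viable cells was measured repeatedly in the same HEK293 wells (600 cells/well) during continuous compound exposure at 37 C. Each assay gives one read point: 0, 8, 16, 24, 32 or 40 h.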

[20] = qHTS assay to identify small molecule agonists of the estrogen related receptor signaling pathway with the pleiotropic PPARgamma coactivator (PGC) (AID 1224823)
Method in brief: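 Luminescence readout (One-Glo, 30 min RT) from PGC/ERR cell line treated 18 h at 37 C with pin-tool-delivered DMSO compound solutions; cells plated 6 h before dosing. Quantitative HTS format.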
On the % scale 0 is the no-effect control and ±100 the full control effect.

Sequence of Luciferin 4-monooxygenase (Photinus pyralis) (P08659 whole entry, looked up): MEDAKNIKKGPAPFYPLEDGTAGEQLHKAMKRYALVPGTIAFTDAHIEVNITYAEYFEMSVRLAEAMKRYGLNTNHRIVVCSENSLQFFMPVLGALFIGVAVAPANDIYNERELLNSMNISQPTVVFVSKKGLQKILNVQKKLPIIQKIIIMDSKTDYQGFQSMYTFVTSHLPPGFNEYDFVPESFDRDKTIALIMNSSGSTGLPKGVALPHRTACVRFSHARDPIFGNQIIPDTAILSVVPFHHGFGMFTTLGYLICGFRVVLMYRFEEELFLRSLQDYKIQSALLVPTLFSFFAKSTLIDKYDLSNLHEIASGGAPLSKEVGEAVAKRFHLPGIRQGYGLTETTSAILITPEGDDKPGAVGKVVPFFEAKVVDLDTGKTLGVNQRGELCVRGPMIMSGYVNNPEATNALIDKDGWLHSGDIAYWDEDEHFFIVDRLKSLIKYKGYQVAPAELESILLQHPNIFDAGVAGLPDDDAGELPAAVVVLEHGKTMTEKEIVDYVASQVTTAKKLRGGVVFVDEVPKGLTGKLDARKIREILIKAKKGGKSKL
Sequence of Thyrotropin receptor (Homo sapiens) (P16473 whole entry, looked up): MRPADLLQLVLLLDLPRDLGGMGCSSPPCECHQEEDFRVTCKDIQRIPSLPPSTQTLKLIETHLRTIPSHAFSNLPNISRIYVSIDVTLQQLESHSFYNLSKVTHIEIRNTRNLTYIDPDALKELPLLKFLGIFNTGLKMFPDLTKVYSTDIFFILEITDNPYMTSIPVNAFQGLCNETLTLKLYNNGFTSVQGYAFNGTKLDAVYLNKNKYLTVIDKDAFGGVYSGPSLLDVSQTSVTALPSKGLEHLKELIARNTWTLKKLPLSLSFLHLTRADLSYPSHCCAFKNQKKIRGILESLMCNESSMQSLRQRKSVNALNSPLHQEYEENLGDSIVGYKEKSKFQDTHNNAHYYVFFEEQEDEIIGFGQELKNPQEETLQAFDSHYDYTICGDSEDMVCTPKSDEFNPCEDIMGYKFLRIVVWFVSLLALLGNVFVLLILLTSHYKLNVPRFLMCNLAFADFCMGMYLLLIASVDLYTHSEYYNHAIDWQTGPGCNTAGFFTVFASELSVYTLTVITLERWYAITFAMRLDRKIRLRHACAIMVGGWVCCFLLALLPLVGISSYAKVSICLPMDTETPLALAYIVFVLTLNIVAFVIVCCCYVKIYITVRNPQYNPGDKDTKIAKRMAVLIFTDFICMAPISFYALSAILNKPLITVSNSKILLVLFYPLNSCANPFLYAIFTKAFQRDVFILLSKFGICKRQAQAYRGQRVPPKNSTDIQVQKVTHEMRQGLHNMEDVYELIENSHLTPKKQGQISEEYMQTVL
Sequence of Nuclear receptor subfamily 1 group I member 3 (Homo sapiens) (Q14994 whole entry, looked up): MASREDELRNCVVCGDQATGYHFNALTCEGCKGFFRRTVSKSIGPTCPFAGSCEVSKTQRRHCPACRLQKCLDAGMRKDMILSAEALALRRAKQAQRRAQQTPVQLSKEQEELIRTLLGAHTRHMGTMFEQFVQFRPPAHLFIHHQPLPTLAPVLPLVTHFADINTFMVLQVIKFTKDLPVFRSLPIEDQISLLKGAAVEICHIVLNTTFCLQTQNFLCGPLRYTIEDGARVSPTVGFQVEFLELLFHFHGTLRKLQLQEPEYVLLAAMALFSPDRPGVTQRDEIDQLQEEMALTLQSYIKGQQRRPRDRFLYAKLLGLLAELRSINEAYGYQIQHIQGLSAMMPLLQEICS

Cc1ccc(Cl)c(O)c1
inactive: Potency [1] | Potency [2] | Potency [3] | Potency [4] | Potency [5] | Potency [6] | Potency [7] | Potency [8] | Potency [9] | Potency [10] | Potency [11] | outcome [12] | outcome [13] | Potency [14] | Potency [15] | activity change, positive = activation [16] 6.81% [at 42.5 µM] | Potency [17] | Potency [18] | outcome [19]

O=C(Cl)OCc1ccccc1
inactive: Potency [1] | Potency [2] | Potency [3] | Potency [4] | Potency [5] | Potency [6] | Potency [7] | Potency [8] | Potency [9] | Potency [10] | Potency [11] | outcome [12] | outcome [13] | Potency [14] | Potency [15] | activity change, positive = activation [16] 6.05% | Potency [17] | outcome [19]

CCCCCCC1CCOC1=O (centres undefined)
inactive: Potency [1] | Potency [2] | Potency [3] | Potency [4] | Potency [5] | Potency [6] | Potency [7] | Potency [8] | Potency [9] | Potency [10] | Potency [11] | outcome [12] | Potency [14] | Potency [15] | activity change, positive = activation [16] 0.0938% | Potency [17] | Potency [18] | outcome [19]

BrCCc1ccccc1
inactive: Potency [1] | Potency [2] | Potency [3] | Potency [4] | Potency [5] | Potency [6] | Potency [7] | Potency [8] | Potency [9] | Potency [10] | Potency [11] | outcome [12] | outcome [13] | Potency [15] | activity change, positive = activation [16] 0.561% | Potency [17] | Potency [18] | outcome [19]

C[C@]12C=CC(=O)C=C1CC[C@@H]1[C@@H]2CC[C@@]2(C)[C@H]1CC[C@]2(C)O
inactive: Potency [1] | Potency [2] | Potency [3] | Potency [4] | Potency [5] | Potency [6] | Potency [7] | Potency [8] | Potency [9] | Potency [10] | Potency [11] | outcome [12] | Potency [14] | activity change, positive = activation [16] -17.6% [at 42.5 µM] | Potency [17] | outcome [19]

CC1NCCOC1c1ccccc1 (centres undefined)
inactive: Potency [1] | Potency [2] | Potency [3] | Potency [4] | Potency [5] | Potency [6] | Potency [7] | Potency [8] | Potency [9] | Potency [10] | Potency [11] | outcome [13] | Potency [14] | Potency [15] | activity change, positive = activation [16] 0.163% [at 42.5 µM] | Potency [17] | Potency [18] | outcome [19]

O=C(Cl)c1ccccc1
inactive: Potency [1] | Potency [2] | Potency [3] | Potency [4] | Potency [5] | Potency [6] | Potency [7] | Potency [8] | Potency [9] | Potency [10] | Potency [11] | outcome [12] | outcome [13] | Potency [14] | Potency [15] | activity change, positive = activation [16] 7.58% | Potency [17] | Potency [18] | outcome [19]

CC(Cl)(Cl)Cl
inactive: Potency [1] | Potency [2] | Potency [3] | Potency [4] | Potency [5] | Potency [6] | Potency [7] | Potency [8] | Potency [9] | Potency [10] | Potency [11] | outcome [12] | outcome [13] | Potency [14] | Potency [15] | activity change, positive = activation [16] 4% | Potency [17] | Potency [18] | outcome [19]

CCCN1CCC[C@@H]2Cc3[nH]ncc3C[C@H]21
inactive: outcome [20] | Potency [1] | Potency [2] | Potency [4] | Potency [5] | Potency [6] | Potency [7] | Potency [8] | Potency [9] | Potency [10] | Potency [11] | outcome [12] | Potency [14] | Potency [15] | activity change, positive = activation [16] 0.879% [at 42.5 µM] | Potency [17] | Potency [18] | outcome [19]

CCSC(=O)Cl
inactive: Potency [1] | Potency [2] | Potency [3] | Potency [4] | Potency [5] | Potency [6] | Potency [7] | Potency [8] | Potency [9] | Potency [10] | Potency [11] | outcome [12] | outcome [13] | Potency [14] | Potency [15] | activity change, positive = activation [16] 13.4% | Potency [17] | Potency [18] | outcome [19]

O=C(Cl)CCl
inactive: Potency [1] | Potency [2] | Potency [3] | Potency [4] | Potency [5] | Potency [6] | Potency [7] | Potency [10] | Potency [11] | outcome [12] | outcome [13] | Potency [14] | Potency [17] | Potency [18] | outcome [19]

C#CC(C)(C)O
inactive: Potency [1] | Potency [2] | Potency [3] | Potency [4] | Potency [5] | Potency [6] | Potency [7] | Potency [8] | Potency [9] | Potency [11] | outcome [12] | Potency [14] | Potency [15] | activity change, positive = activation [16] -2.81% | Potency [17] | outcome [19]

NNC(N)=O
inactive: Potency [1] | Potency [2] | Potency [3] | Potency [4] | Potency [5] | Potency [6] | Potency [7] | Potency [10] | Potency [11] | outcome [12] | Potency [14] | Potency [17] | outcome [19]

C/C(=N\NC(=O)Nc1cc(F)cc(F)c1)c1ncccc1C(=O)O
inactive: Potency [1] | Potency [2] | Potency [3] | Potency [4] | Potency [5] | Potency [6] | Potency [7] | Potency [10] | Potency [11] | outcome [12] | outcome [13] | Potency [14] | Potency [17] | Potency [18] | outcome [19]

CC(Cc1ccccc1)NCCCCl (centres undefined)
inactive: Potency [1] | Potency [2] | Potency [3] | Potency [4] | Potency [5] | Potency [6] | Potency [7] | Potency [10] | Potency [11] | outcome [12] | Potency [14] | Potency [17] | outcome [19]

CNC(=O)NC(O)C(Cl)(Cl)Cl (centres undefined)
inactive: Potency [1] | Potency [2] | Potency [3] | Potency [4] | Potency [5] | Potency [6] | Potency [7] | Potency [10] | Potency [11] | outcome [12] | outcome [13] | Potency [14] | Potency [17] | Potency [18] | outcome [19]
